Shown are actives, neighbours in structure and some others; about 2.4% of the full set was active somewhere.
POLK inh: qHTS for Inhibitors of Polymerase Kappa; 400,000 compounds, 0.53% hits; Potency, µM (titrated, usually from 107 µM), for inactives: at the highest dose activity, negative = inhibition, usual class: inhibitors; purified Pol kappa, fluorescent DNA synthesis assay, 10 min; AID 588579, 2011; note: % is set by controls: 0 for no effect and ±100 for the full control effect
Target sequence (Q9UBT6 whole entry, looked up): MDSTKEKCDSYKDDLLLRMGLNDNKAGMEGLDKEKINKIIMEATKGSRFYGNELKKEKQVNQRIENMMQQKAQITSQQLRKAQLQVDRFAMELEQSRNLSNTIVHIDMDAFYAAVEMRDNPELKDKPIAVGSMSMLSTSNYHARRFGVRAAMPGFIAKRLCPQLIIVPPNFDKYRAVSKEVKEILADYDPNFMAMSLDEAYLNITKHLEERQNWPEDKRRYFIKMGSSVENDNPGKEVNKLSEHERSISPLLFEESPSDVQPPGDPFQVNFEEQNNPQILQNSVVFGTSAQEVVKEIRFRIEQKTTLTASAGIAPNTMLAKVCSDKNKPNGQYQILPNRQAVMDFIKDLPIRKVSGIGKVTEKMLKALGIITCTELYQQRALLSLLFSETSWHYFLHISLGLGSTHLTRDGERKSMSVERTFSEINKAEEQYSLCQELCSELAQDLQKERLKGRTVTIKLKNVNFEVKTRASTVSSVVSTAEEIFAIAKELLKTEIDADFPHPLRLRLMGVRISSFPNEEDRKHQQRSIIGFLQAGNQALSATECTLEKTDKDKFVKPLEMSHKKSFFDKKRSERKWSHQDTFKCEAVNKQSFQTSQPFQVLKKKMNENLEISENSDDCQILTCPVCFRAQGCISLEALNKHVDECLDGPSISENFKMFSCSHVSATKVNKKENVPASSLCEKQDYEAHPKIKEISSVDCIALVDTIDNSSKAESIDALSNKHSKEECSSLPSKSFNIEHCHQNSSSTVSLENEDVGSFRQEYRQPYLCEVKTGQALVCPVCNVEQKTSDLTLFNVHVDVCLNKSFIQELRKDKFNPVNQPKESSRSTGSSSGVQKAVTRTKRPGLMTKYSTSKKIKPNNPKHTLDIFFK
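Activity was followed as the change in fluorescence between reads at 0 and 10 min after starting the reaction with 50 nM substrate. Beforehand, 10 nM polymerase had been preincubated with compound for 15 min at room temperature.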
POLI inh: qHTS for Inhibitors of Polymerase Iota; Potency, µM (titrated, usually from 115 µM), without a hit: at the highest dose activity, negative = inhibition, hits mostly inhibitors; AID 588590, 2011; DNA polymerase iota (Homo sapiens), Q9UNA4; Pol iota fluorescent replication assay, 10 min; 390,000 compounds, 1% hits
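Pol iota at 10 nM preincubated 15 min with compounds at room temperature; reaction started with fluorescent substrate, 50 nM final. Fluorescence read kinetically at 0 and 10 min; buffer-only wells as negative control.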
POLB inh: qHTS Assay for Inhibitors of DNA Polymerase Beta. 340,000 compounds, 1.3% hits. AID 485314, 2010. Potency, µM (series often up to 114 µM), without a hit: at the highest dose activity change, negative = inhibition, most hits filed as inhibitors. Pol beta primer extension/strand displacement, fluorescence kinetic. P06746; note: % is set by controls: 0 for no effect and ±100 for the full control effect
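Pol beta (10 nM) was preincubated with compound for 15 min at room temperature. The reaction was then started with 50 nM substrate and read immediately and after a further 10 min at room temperature.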
FEN1 inhibitor: qHTS Assay for the Inhibitors of Human Flap endonuclease 1 (FEN1). Recombinant FEN1 flap cleavage, fluorescence, 15 min. 390,000 compounds, 0.35% hits. P39748. Potency, µM (doses to about 114 µM), without a hit: top-dose activity change, negative = inhibition, actives largely listed as inhibitors; note: % is set by controls: 0 for no effect and ±100 for the full control effect; nearly all actives have a fitted effect of over 65% in size
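Recombinant FEN1 (10 nM) was preincubated with pin-transferred compounds for 15 min at room temperature, then flap DNA substrate (50 nM final) was added. Plates were read at 0 and 15 min, and normalized concentration–response data were fitted to a four-parameter Hill equation.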
WRN inhibitor: qHTS for Inhibitors of WRN Helicase | Bifunctional 3'-5' exonuclease/ATP-dependent helicase WRN (Homo sapiens), Q14191 | 360,000 compounds, 0.46% hits | WRN helicase unwinding, fluorescent forked duplex, kinetic | Potency, µM (doses to about 114 µM), for inactives: at the highest dose activity change, negative = inhibition, actives largely listed as inhibitors | AID 651768, 2012; note: % is set by controls: 0 for no effect and ±100 for the full control effect; nearly all actives have a fitted effect of over 55% in size
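Kinetic red-fluorescence monitoring (525/598 nm) tracks WRN helicase activity after 100 nM fluorophore-quencher forked duplex and 2 mM ATP are added to 20 nM enzyme pretreated 15 min at room temperature with compound.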
Pol eta inh: qHTS for Inhibitors of Polymerase Eta | DNA polymerase eta (Homo sapiens), Q9Y253 | recombinant Pol eta, fluorescent DNA replication assay | Potency, µM (top dose mostly 114 µM), for the others: top-dose activity change, negative = inhibition, actives largely listed as inhibitors | 390,000 compounds, 1.2% hits; note: % is set by controls: 0 for no effect and ±100 for the full control effect
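Fluorescent replication assay: 50 nM final substrate added after a 15 min room-temperature compound preincubation with 10 nM enzyme. Signal taken at 0 min and again at 10 min.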
* marks the source's active call; other numbers are inactive results; [ ] = another dose, or the depositor's remark. Calls come from the whole dose curve; as a rule, active = well fitted curve in the direction sought with a large enough effect; inconclusive = small, poorly fitted or top-dose-only effect, or another doubt; inactive = no such curve, though single readings can be large; an effect the other way counts as inactive or inconclusive. Potency is the fitted concentration of half-maximal effect.

Screening Cn1c(=O)n(-c2ccc(C(C)(C)C#N)cc2)c2c3cc(-c4cnc5ccccc5c4)ccc3ncc21 returned POLK inh -13%[229 µM], POLI inh 18%[229 µM] and FEN1 inhibitor -2%[229 µM].
COc1cc(OC)cc(C(=O)N[C@H](C(=O)OCC(=O)Nc2sccc2C#N)C(C)C)c1 was read as POLK inh inconclusive, POLI inh inconclusive, POLB inh inconclusive, FEN1 inhibitor -7%, WRN inhibitor -5%[11.6 µM] and Pol eta inh 50µM*.
`Cc1cccc(C(=O)OCc2cc(=O)n3nc(C4CC4)sc3n2)c1` gave POLK inh -14%, POLI inh 25%, POLB inh -1%, FEN1 inhibitor 19% and Pol eta inh -14%.
Screening CCC(C(=O)NC1C(=O)N2C(C(=O)O)=C(CSc3nnc(C)s3)CSC12)c1ccccc1 (configuration not stated) returned POLK inh -29%, POLI inh -27%, FEN1 inhibitor 16%, WRN inhibitor -11% and Pol eta inh inconclusive.
`CN(C)c1ccc(/C=C(\C#N)C(=O)OCC(=O)N(C)C2CCS(=O)(=O)C2)cc1` (configuration not stated) gave POLK inh 0%, POLI inh 16%, FEN1 inhibitor 4%, WRN inhibitor 10% and Pol eta inh 13%.
For O=C(O)CCN1C(=O)C2CCCCC2C1=O (configuration not stated) the results were POLK inh 5%, POLI inh 3%, POLB inh 31%, FEN1 inhibitor 9%, WRN inhibitor 11% and Pol eta inh -8%.
O=C1C(=C2CCCCC2)SC(=S)N1Cc1ccco1 was read as POLK inh inconclusive, POLI inh inconclusive, POLB inh 25µM*, FEN1 inhibitor -5%, WRN inhibitor inconclusive and Pol eta inh inconclusive.
For O=C(O)/C(=C\c1ccco1)NC(=O)c1cccc2ccccc12 the results were POLK inh 50µM*, POLI inh inconclusive, POLB inh -1%, FEN1 inhibitor -24%, WRN inhibitor -16% and Pol eta inh 50µM*.
`Cn1c(SCc2cc(=O)c3cc(Cl)ccc3[nH]2)nnc1-c1ccccc1` gave POLK inh -16%[60.1 µM], POLI inh 6%, POLB inh 7%, FEN1 inhibitor 15% and Pol eta inh -7%.
`COc1ccc(-c2ccc(CNCCCSc3nnnn3C)o2)cc1Cl` gave POLK inh 4%, POLI inh -3%, POLB inh -11%, FEN1 inhibitor -8% and Pol eta inh -11%.
O=C(OC1CCOC1=O)c1ccc(Cl)c(S(=O)(=O)N2CCOCC2)c1 (configuration not stated) was read as POLK inh inconclusive, POLI inh 71µM*, FEN1 inhibitor 15%, WRN inhibitor -10% and Pol eta inh 40µM*.
`CCCCCCCCCC[n+]1cccc2cc(Cl)ccc21` gave POLK inh 5%, POLI inh 10% and FEN1 inhibitor 2%.
Screening CCN=c1scc(-c2cccs2)n1/N=C/c1cc(OC)ccc1O returned POLK inh -2%, POLI inh -3%, POLB inh -9%, FEN1 inhibitor 4%, WRN inhibitor -27%[57.1 µM] and Pol eta inh -14%.
Screening O=C(O)CN1C(=O)C=CC1=O returned WRN inhibitor -13% and Pol eta inh inconclusive.
For O=C(NCc1ccco1)c1sc(=S)n2c1[nH]c(=O)c1ccccc12 the results were POLK inh inconclusive, POLI inh inconclusive, POLB inh 50µM*, FEN1 inhibitor inconclusive, WRN inhibitor inconclusive and Pol eta inh 22µM*.
For COc1ccccc1NC(=O)N(Cc1nnc2n1CCCCC2)c1ccc(F)cc1 the results were POLK inh -5%[60.1 µM], POLI inh 11%, POLB inh 2%, FEN1 inhibitor 9% and Pol eta inh -9%.
`COc1ccc(S(=O)(=O)n2nc(OC(C)=O)cc2N)cc1` gave POLK inh -32%, POLI inh inconclusive, POLB inh inconclusive, FEN1 inhibitor 45µM*, WRN inhibitor -11%[11.6 µM] and Pol eta inh 7%.
Screening COc1cccc(OC)c1-c1cc(CCCc2cc(-c3c(OC)cccc3OC)nc3ccccc23)c2ccccc2n1 returned POLK inh 2%, POLI inh inconclusive and FEN1 inhibitor inconclusive.
Screening Cc1cccc(C(=O)Nc2ccccc2OCc2cc(=O)n3c(C)csc3n2)c1 returned POLK inh -7%, POLI inh 20%, POLB inh 83%, FEN1 inhibitor -2% and Pol eta inh -8%.
For CCc1nn(Cc2cc(C)ccc2C)c(=O)c2cc3cc(C)ccc3n12 the results were POLK inh -1%, POLI inh 2%, POLB inh 5%, FEN1 inhibitor -1% and Pol eta inh -18%.
For Cn1c(SCC(=O)NCc2ccco2)nnc1-c1ccc(S(=O)(=O)N2CCOCC2)cc1 the results were POLK inh -24%, POLI inh 100µM*, POLB inh inconclusive, FEN1 inhibitor 3%, WRN inhibitor -27% and Pol eta inh inconclusive.
CC1CCN(c2ccc(-c3nc(C(C)C)no3)cc2[N+](=O)[O-])CC1 was read as POLK inh -20%, POLI inh -12%, POLB inh inconclusive, FEN1 inhibitor -15% and Pol eta inh -17%.
Screening COc1cc(OC)cc(C(=O)N2CCN(C(=O)COc3ccc4ccccc4c3)CC2)c1 returned POLK inh -7%, POLI inh 71µM*, POLB inh 13%, FEN1 inhibitor 7%, WRN inhibitor -7%[57.1 µM] and Pol eta inh -10%.
For COc1cc(OC)c(NC(=O)CCCn2nc(C)c3sc4ccccc4c3c2=O)cc1Cl the results were POLK inh inconclusive, POLI inh inconclusive, POLB inh 16µM*, FEN1 inhibitor 35µM* and Pol eta inh -18%.
`O=c1cc(CSc2n[nH]c(-c3ccncc3)n2)nc2sccn12` gave POLK inh inconclusive, POLI inh 50µM*, POLB inh 10µM*, FEN1 inhibitor 3%, WRN inhibitor 0%[11.6 µM] and Pol eta inh inconclusive.
For CCN(CCn1cccn1)C(=O)c1ccc(OC2CCN(C(=O)CCOC)CC2)cc1 the results were WRN inhibitor -9% and Pol eta inh -4%.

Screening data: PubChem, National Center for Advancing Translational Sciences (NCATS)
